This is part of a sample that, as a whole, favours compounds with a hit. Of some 83,000 tested, about 20% had one in any assay.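 Interpretation: 100, growth as untreated; towards 0, rising growth inhibition; 0, no net growth; 0 to -100, cell death. Compounds scoring below 10 were considered active.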 Values without a mark were called inactive. Calls of active or inactive are those of the source.
System: MDA-MB-468 breast
Test: NCI-60 one-dose screen, 48 h (100 = growth as untreated, 0 = no growth, -100 = all killed)
Conditions: 10 µM unless noted

Compound	growth
O=C(Nc1ccc(Cl)cc1)Nc1ccc(Nc2nncc3ccccc23)cc1	0.165% (active)
N#Cc1c(NC(=O)c2ccc(Br)cc2)sc2c1CCCC2	19.5%
COc1ccc(-c2nnc(COc3ccc(NC(=O)Nc4cc(C(F)(F)F)cc(C(F)(F)F)c4)cc3F)o2)cc1	-9.21% (active)
O=C(NNc1nc2cc(F)ccc2n2c(CN3CCCC3)ccc12)c1cnccn1	-14.4% (active)
COc1cc(/C=N/NC(=O)c2cnn3c2NC(c2ccccc2)C3)ccc1Oc1ccccc1 (stereo not given)	6.71% (active)
c1ccc(OCC[P+](c2ccccc2)(c2ccccc2)c2ccccc2)cc1	-18.1% (active)
CCN(CC)c1ccc(/C=N\NC(=O)/C=C/C=C/c2ccc3c(c2)OCO3)c(O)c1	13.4%
COc1cc2c(cc1OC)[C@H](C(=O)O)[C@@H](c1ccc(OC(C)C)c(OC)c1)N(C)C2=O	105%
C=C1C(=O)O[C@H]2[C@H]1CC/C(COC(=O)c1cccc3ccccc13)=C\CC[C@@]1(C)O[C@@H]21	-45.1% (active)
Cc1cc(C(C)(C)CC(C)(C)C)ccc1OCCOCC[N+](C)(C)Cc1ccccc1	-82.5% (active)
CCN(CC)CCCCCCNc1cc(OC)c(Cl)c2cccnc12	32.1%
O=C(CN1N=C(c2ccc(F)cc2)CCC1=O)Nc1nccs1	94.6%
CN(C)c1ccc(/C=C/c2c(F)cccc2F)cc1	81.3%
COC(=O)c1cc(Br)ccc1O	93%
COc1cccc(-c2nc3sccn3c2-c2ccnc(NCCN3CCCN(C)S3(=O)=O)n2)c1	75.6%
Oc1ccc(CSc2nnc(-c3ccncc3)n2-c2ccccc2)c2cccnc12	14.2%
Cc1ccc(S(=O)(=O)NCCNc2cc(-c3cn(C(C)(C)C)nc3-c3cccc(O)c3)ccn2)cc1	35.8%
COc1cc(OC)c2sc(-c3ccc(-n4cncc4-c4cc(OC)c(OC)c(OC)c4)cc3)nc2c1	43.5%
Cc1ccc(NCc2cn(-c3ccc(C(=O)O)cc3)nc2-c2ccc(C(=O)O)cc2)cc1	120%
O=C1CSC(c2c(Cl)cccc2Cl)N1c1nc(Cl)cc(=O)[nH]1 (stereo not given)	117%
CCOC(=O)c1c(NC(=O)c2ccc(C(C)C)cc2)sc2c(CN(C)C)c(O)ccc12	-53.1% (active)
COc1ccc2[nH]cc(-c3nonc3-c3c[nH]c4ccc(Br)cc34)c2c1	77.8%
C=CC1=C(C)C2=NC1=CC1=NC(=CC3=C(C)C4=C(O)C(C(=O)O)C(=C5NC(=C2)C(C)C5CCC(=O)O)C4=N3)C(CC)=C1C (stereo not given)	115%
CN(c1ccccc1)c1ccc2c(c1)OCCC21CC1Nc1cnccc1C(=O)O (stereo not given)	72.3%
O=C(NNc1nccc(Nc2ccc(S(=O)(=O)Nc3ccncc3)cc2)n1)c1ccccc1	116%

Source: PubChem BioAssay (NCI)
